Results on 18 molecules are retold here after article PMC5540273 (PLoS ONE, 2017).

For one experiment, the system named is T1, MST2.
T1 construct: gene STK3
Conditions: n = 1.

For another experiment, the system named is T2, MST3.
T2 construct: gene STK24
The following applies: concentration: 1 μM, replicates: in singlicate; n = 1.

A further experiment has as its system MST4. The following applies: n = 1.
For the next experiment, the system named is MTOR. Conditions: n = 1.
The next experiment relates to MUSK. The following applies: n = 1.
The test system of a further experiment is MYLK2. The following applies: n = 1.
Another experiment deals with MYLK4. Conditions: n = 1.
In another experiment the test system is MYLK. The following applies: n = 1.
In the next experiment the test system is MYO3A. Conditions: n = 1.
The next experiment has as its system MYO3B. Conditions: n = 1.
Setting [1] is: concentration: 1 μM, replicates: in singlicate.
The mark [2] stands for this setting: concentration: 1 μM,replicates: in singlicate, 1 µM.

Values joined by “and” are separate entries in the source; they are usually repeats but may differ in a detail not shown here. Equal values may be shown once. Read-outs that look alike come from different tables or passages of the source.
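Also: KINOMEscan kinase panel screen.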

Regarding `COC(=O)c1c(-c2ccccc2)c2cc(OC)ccc2c(=O)n1Cc1ccccc1`, the “%Inh” value in the experiment on MST2 (setting [1]) is 26%; with MST3, 20%; with MST4 (setting [1]), 0%; in the experiment with MTOR (setting [1]), 0%; with MUSK (setting [1]) it was 11%; with MYLK2 (setting [1]) it was 0%. Besides, the “%Inh” value in the experiment with MYLK4 (setting [1]) was determined as 8%; in the experiment with MYLK (setting [1]), 0%; in the experiment on MYO3A (setting [1]), 9%; in the experiment with MYO3B (setting [1]), 0%.
Take `Nc1nc(-c2nccs2)c(-c2ccnc3ccccc23)s1` [GW693542]: the “%Inh” value with MST2 (setting [1]) came to 75%; in the experiment on MST3, 0%; with MST4 (setting [1]), 0%; in the experiment with MTOR (setting [1]), 15%; in the experiment on MUSK (setting [1]), 15%; with MYLK2 (setting [1]), 11%. Further, the “%Inh” value with MYLK4 (setting [1]) was determined as 0%; in the experiment with MYLK (setting [1]), 11%; with MYO3A (setting [1]), 3%; in the experiment with MYO3B (setting [1]), 0%.
On to `Cc1c(O)cccc1Nc1ccnc2ccc(C(F)(F)F)cc12.Cl` [GW466413], for which the “%Inh” value in the experiment with MST2 (setting [1]), with MST3, in the experiment on MST4 (setting [1]), in the experiment with MTOR (setting [1]), in the experiment on MUSK (setting [1]) and with MYLK2 (setting [1]) was 0% in each case. In addition, the “%Inh” value in the experiment with MYLK4 (setting [1]), in the experiment on MYLK (setting [1]), in the experiment on MYO3A (setting [1]) and in the experiment on MYO3B (setting [1]) was 0% throughout.
Regarding `Cc1ccc(NC(=O)Nc2cc(C(C)(C)C)nn2-c2ccccc2)cc1` [GSK1014915], the “%Inh” value with MST2 (setting [1]) is listed as 23%; with MST3, 5%; in the experiment on MST4 (setting [1]), 13%; in the experiment on MTOR (setting [1]), 30%; in the experiment with MUSK (setting [1]), 17%; in the experiment with MYLK2 (setting [1]), 9%. In addition, the “%Inh” value in the experiment with MYLK4 (setting [1]) stood at 4%; in the experiment with MYLK (setting [1]), 11%; in the experiment on MYO3A (setting [1]) it was 0%; with MYO3B (setting [1]) it was 0%.
For the molecule `COc1ccc(Nc2nccc(NCCNC(=O)Nc3ccccc3F)n2)cc1` [GSK1379901], the “%Inh” value turned out to be 0% with MST2 (setting [1]); 0% in the experiment on MST3; 0% in the experiment with MST4 (setting [1]); 22% in the experiment with MTOR (setting [1]); 15% in the experiment on MUSK (setting [1]); 0% with MYLK2 (setting [1]). Also, the “%Inh” value turned out to be 0% with MYLK4 (setting [1]), 15% with MYLK (setting [1]), 12% in the experiment with MYO3A (setting [1]) and 0% with MYO3B (setting [1]).
As to `Cc1ccccc1-n1cnc2c(N)ncnc21` [SKF-97510], the “%Inh” value in the experiment with MST2 (setting [1]) was determined as 15%; in the experiment with MST3, 18%; in the experiment on MST4 (setting [1]) it was 0%; in the experiment on MTOR (setting [1]), 0%; with MUSK (setting [1]), 0%; in the experiment with MYLK2 (setting [1]) it was 0%. Also, the “%Inh” value in the experiment on MYLK4 (setting [1]) is recorded as 0%; in the experiment on MYLK (setting [1]) it was 0%; in the experiment on MYO3A (setting [1]), 0%; in the experiment on MYO3B (setting [1]), 42%.
Regarding `NC(=O)c1nnc2ccccc2c1N`, the “%Inh” value was 65% with MST2 (setting [1]); 0% in the experiment with MST3; 15% in the experiment on MST4 (setting [1]); 10% in the experiment with MTOR (setting [1]); 10% with MUSK (setting [1]); 0% in the experiment on MYLK2 (setting [1]). The “%Inh” value is reported as 78% with MYLK4 (setting [1]), 37% in the experiment on MYLK (setting [1]), 9% in the experiment with MYO3A (setting [1]) and 5% in the experiment with MYO3B (setting [1]).
For the molecule `Nc1ncnc2[nH]c(-c3ccccc3)nc12` [AH5015], the “%Inh” value with MST2 (setting [1]) was 0%; with MST3, 0%; with MST4 (setting [1]) it was 1%; with MTOR (setting [1]), 9%; in the experiment on MUSK (setting [1]) it was 18%; with MYLK2 (setting [1]), 0%. The “%Inh” value with MYLK4 (setting [1]) is on record as 30%; in the experiment with MYLK (setting [1]), 7%; in the experiment with MYO3A (setting [1]), 8%; in the experiment on MYO3B (setting [1]), 0%.
On to `COc1ccccc1-c1ccc2c(NC(=O)C3CC3)n[nH]c2n1` [SB-711239], for which the “%Inh” value turned out to be 0% in the experiment with MST2 (setting [1]); 0% in the experiment on MST3; 0% in the experiment on MST4 (setting [1]); 30% in the experiment with MTOR (setting [1]); 0% in the experiment with MUSK (setting [1]); 23% with MYLK2 (setting [1]). Moreover, the “%Inh” value turned out to be 0% in the experiment with MYLK4 (setting [1]), 12% with MYLK (setting [1]), 0% in the experiment on MYO3A (setting [1]) and 0% in the experiment on MYO3B (setting [1]).
Consider `CC1=C(C(=O)Nc2cc3cn[nH]c3cc2F)C(c2ccc(C(F)(F)F)cc2)CC(=O)N1` (stereo not drawn) [GSK429286], for which the “%Inh” value in the experiment on MST2 (setting [1]) was found to be 0%; in the experiment with MST3, 0%; in the experiment with MST4 (setting [1]), 0%; with MTOR (setting [1]), 13%; in the experiment on MUSK (setting [1]), 6%; in the experiment with MYLK2 (setting [1]) it was 0%. Besides, the “%Inh” value with MYLK4 (setting [1]) is listed as 0%; in the experiment with MYLK (setting [1]), 13%; in the experiment on MYO3A (setting [1]) it was 0%; in the experiment on MYO3B (setting [1]), 0%.
For `Cc1cc(N2Cc3ccccc3C2)nc(Nc2ccc(S(=O)(=O)N3CCOCC3)cc2)n1.Cl` [GSK1669917], the “%Inh” value worked out at 0% in the experiment on MST2 (setting [1]); 0% with MST3; 0% with MST4 (setting [1]); 9% in the experiment with MTOR (setting [1]); 0% in the experiment with MUSK (setting [1]); 0% in the experiment with MYLK2 (setting [1]). In addition, the “%Inh” value with MYLK4 (setting [1]) turned out to be 0%; in the experiment on MYLK (setting [1]), 12%; in the experiment on MYO3A (setting [1]) it was 0%; in the experiment with MYO3B (setting [1]), 0%.
On to `COc1ccc(Nc2nccc(-c3cccc(NC(=O)c4cc5cc(F)ccc5[nH]4)c3)n2)cc1` [GSK1229782], for which the “%Inh” value is recorded as 24% with MST2 (setting [1]); 15% in the experiment on MST3; 0% with MST4 (setting [1]); 21% in the experiment on MTOR (setting [1]); 6% in the experiment with MUSK (setting [1]); 19% with MYLK2 (setting [1]). Also, the “%Inh” value with MYLK4 (setting [1]) was found to be 11%; in the experiment on MYLK (setting [1]), 31%; in the experiment with MYO3A (setting [1]), 60%; in the experiment on MYO3B (setting [1]), 0%.
For `CSc1nn2c(=O)cc(N3CCOCC3)nc2n1Cc1cccc(C(F)(F)F)c1C` [GSK2363608], the “%Inh” value in the experiment with MST2 (setting [2]) was 9% and 1%; in the experiment on MST3 it was 0%; with MST4 (setting [2]) it was 90.3% and 0%; in the experiment with MTOR (setting [2]) it was 13% and 28%; with MUSK (setting [2]) it was 12% and 4%; in the experiment with MYLK2 (setting [2]) it was 19% and 0%. The “%Inh” value in the experiment with MYLK4 (setting [2]) was 17% and 0%; with MYLK (setting [2]) it was 6% and 0%; with MYO3A (setting [2]), 21% and 0%; in the experiment with MYO3B (setting [2]) it was 0% and 14%.
On to `COc1ccccc1CNC(=O)c1cc(C(=O)c2ccccc2C)c[nH]1` [GSK364507], for which the “%Inh” value with MST2 (setting [1]) worked out at 0%; with MST3 it was 0%; in the experiment with MST4 (setting [1]), 0%; in the experiment with MTOR (setting [1]), 13%; with MUSK (setting [1]), 7%; in the experiment with MYLK2 (setting [1]), 6%. Besides, the “%Inh” value is 3% with MYLK4 (setting [1]), 19% with MYLK (setting [1]), 6% in the experiment with MYO3A (setting [1]) and 2% in the experiment on MYO3B (setting [1]).
With `Fc1cc(Cl)ccc1Nc1ccnc2cc(-c3ccc(CN4CCCCC4)o3)ccc12` [GW560116], the “%Inh” value in the experiment on MST2 (setting [1]) is 0%; with MST3 it was 15%; with MST4 (setting [1]) it was 0%; in the experiment on MTOR (setting [1]), 0%; in the experiment on MUSK (setting [1]), 0%; in the experiment on MYLK2 (setting [1]) it was 27%. For the same molecule, the “%Inh” value in the experiment on MYLK4 (setting [1]) is 5%; with MYLK (setting [1]) it was 11%; in the experiment on MYO3A (setting [1]), 31%; with MYO3B (setting [1]) it was 0%.
Consider `Cc1cc(NCC(c2ccccc2)c2ccccc2)nc(NCc2ccc(C(F)(F)F)cc2)n1` [GW497681], for which the “%Inh” value with MST2 (setting [1]) is given as 0%; in the experiment with MST3 it was 3%; in the experiment with MST4 (setting [1]), 0%; in the experiment on MTOR (setting [1]), 1%; in the experiment with MUSK (setting [1]), 0%; with MYLK2 (setting [1]) it was 0%. Further, the “%Inh” value came out at 0% in the experiment on MYLK4 (setting [1]), 15% in the experiment on MYLK (setting [1]), 34% in the experiment with MYO3A (setting [1]) and 0% in the experiment with MYO3B (setting [1]).
As to `CCCc1ccc(S(=O)(=O)NC2CCN(c3ccnc(Nc4ccc(F)cc4)n3)C2)cc1` (stereo not drawn) [GSK1379715], the “%Inh” value in the experiment on MST2 (setting [1]) came out at 0%; in the experiment with MST3 it was 0%; in the experiment on MST4 (setting [1]) it was 0%; in the experiment with MTOR (setting [1]), 0%; with MUSK (setting [1]), 8%; with MYLK2 (setting [1]), 0%. The “%Inh” value with MYLK4 (setting [1]) came to 0%; in the experiment with MYLK (setting [1]) it was 0%; in the experiment with MYO3A (setting [1]), 11%; in the experiment with MYO3B (setting [1]), 0%.
`O=C(Nc1n[nH]c2cc(-c3cccc(F)c3F)ccc12)C1CC1` [SB-733894]: the “%Inh” value in the experiment on MST2 (setting [1]) is on record as 31%; in the experiment with MST3, 0%; with MST4 (setting [1]), 8%; with MTOR (setting [1]), 0%; in the experiment with MUSK (setting [1]), 0%; with MYLK2 (setting [1]) it was 90.2%. For the same molecule, the “%Inh” value in the experiment on MYLK4 (setting [1]) was determined as 0%; with MYLK (setting [1]), 8%; in the experiment with MYO3A (setting [1]), 2%; in the experiment on MYO3B (setting [1]), 0%.
